ClpP mod: qHTS Assay for Activators of ClpP. purified B. subtilis ClpP, FRET peptide cleavage, 20 min. 340,000 tested, 1.9% active. Potency, µM (highest dose often 57.5 µM), without a hit: top-dose activity change, negative = active; active means well fitted falling curve with a large enough effect; inconclusive means small, poorly fitted or top-dose-only effect; inactive means no such curve, though single readings can be large or run the other way; further: potency means the concentration at half of the fitted maximal effect; the source files actives as falling curves though it sought activators and does not explain the sign; nearly all actives have a fitted effect of over 65% in size
Target sequence (P80244 whole entry, looked up): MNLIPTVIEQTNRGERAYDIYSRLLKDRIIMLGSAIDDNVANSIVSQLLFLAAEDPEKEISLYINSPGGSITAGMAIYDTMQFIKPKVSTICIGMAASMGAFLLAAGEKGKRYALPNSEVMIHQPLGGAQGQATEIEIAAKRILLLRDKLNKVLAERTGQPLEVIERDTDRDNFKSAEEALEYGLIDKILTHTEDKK
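FRET quenching reversal measured ClpP activation: 10 microg/mL B. subtilis ClpP at pH 8 with the FRET-FV decapeptide, read at 430 nm after 320 nm excitation. The 20-min minus 0-min signal was scaled between DMSO/no-enzyme wells and ADEP (5.8 microM final).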
D3 ag: qHTS of D3 Dopamine Receptor Agonist: qHTS; D(3) dopamine receptor (Homo sapiens), P35462; D3R DiscoveRx beta-arrestin cells, luminescence, 90 min; max activation, %; 410,000 tested, 0.58% active; in the data active means max activation above about 30%; further: 0% is about no effect
Target sequence (P35462 whole entry, looked up): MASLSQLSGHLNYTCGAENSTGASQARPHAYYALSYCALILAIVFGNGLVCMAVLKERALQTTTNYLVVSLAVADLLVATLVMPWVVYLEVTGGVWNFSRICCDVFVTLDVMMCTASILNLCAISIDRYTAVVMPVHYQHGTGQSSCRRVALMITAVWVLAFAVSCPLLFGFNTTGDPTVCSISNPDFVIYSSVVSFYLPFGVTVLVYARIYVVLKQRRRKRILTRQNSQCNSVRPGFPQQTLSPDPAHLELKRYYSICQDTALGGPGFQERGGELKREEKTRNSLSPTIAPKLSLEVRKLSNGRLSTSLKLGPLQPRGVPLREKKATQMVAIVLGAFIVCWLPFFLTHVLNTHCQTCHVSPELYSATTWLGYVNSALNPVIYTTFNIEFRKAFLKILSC
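Agonist mode: compounds and dopamine controls were applied to plated cells for 90 min at 37 degrees C after an overnight attachment at 1500 cells/well. Luminescent read-out followed 30 - 60 minutes at room temperature with DiscoveRx detection reagent.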
DRD3 antagonist: qHTS of D3 Dopamine Receptor Antagonist: qHTS | D3R cells, DiscoveRx beta-arrestin luminescence, antagonist mode; stronger effect = lower value | max response, negative = inhibition, % | AID 652054, 2013 | 360,000 tested, 2.5% active; in the data active means max response below about -50%; inconclusive means no clear call, values can overlap the other calls; further: on the % scale 0 is the no-effect control and ±100 the full control effect
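Cells plated overnight at 1500 cells/well, then exposed to library compounds with dopamine controls for 90 minutes at 37 degrees C. DiscoveRx reagent added for 30–60 minutes at room temperature; luminescence read, quantitative HTS format.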
TDP1 cell CPT: qHTS for Inhibitors of human tyrosyl-DNA phosphodiesterase 1 (TDP1): qHTS in cells in presence of CPT; chicken DT40 Tdp1-/-;hTDP1 cells + 20 nM CPT, ATP luminescence, 48 h; Potency, µM (top dose mostly 46.2 µM), inactives show at the highest dose activity change, negative = growth inhibition, usual class: inhibitors; AID 686979, 2013; 420,000 tested, 12% active; further: potency means the concentration at half of the fitted maximal effect; on the % scale 0 is the no-effect control and ±100 the full control effect; nearly all actives have a fitted effect of over 55% in size
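Cell growth measured by CellTiter-Glo luminescence after a minimum 48 h, 37 C compound exposure with 20 nM CPT in Tdp1-knockout DT40 cells stably expressing hTDP1, seeded 400/well; qHTS titration format.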
IL-1B inflam inh: qHTS for Inhibitors of Inflammasome Signaling: IL-1-beta AlphaLISA Primary Screen; THP-1 LPS/ATP IL-1B secretion, AlphaLISA, 16 h; stronger effect = lower value; activity change, % at 57.5 µM; 360,000 tested, 4.7% active; AID 743279, 2014; in the data active means activity change below about -50%; inconclusive means mostly about -30% to -49%; further: on the % scale 0 is the no-effect control and ±100 the full control effect
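Secreted IL-1B measured by AlphaLISA bead assay after 16 h compound exposure of THP-1 cells; compounds (final up to 57.5 uM) added 1 h before LPS (250 ng/mL) and ATP (1.25 mM) stimulation; lower signal means less secretion.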
DT40 TDP1 no CPT: qHTS for Inhibitors of human tyrosyl-DNA phosphodiesterase 1 (TDP1): qHTS in cells in absence of CPT; DT40 Tdp1-/- hTDP1 cells, no CPT, ATP luminescence, 48 h; Potency, µM (titrated, usually from 46.2 µM), for the others: at the highest dose activity change, negative = growth inhibition, hits mostly inhibitors; 420,000 tested, 15% active; further: potency means the concentration at half of the fitted maximal effect; on the % scale 0 is the no-effect control and ±100 the full control effect; nearly all actives have a fitted effect of over 55% in size
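Readout: luminescence from CellTiter-Glo after 30 min in the dark at RT. Cells: DT40 Tdp1-/- with stable hTDP1, 400/well. Exposure: compounds alone, ≥48 hr, 37 °C.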
Active calls of the source: *; ? = inconclusive; / = no result shown. Most compounds without a hit are left out; they make up all but 21% or so of the library. Unless noted, the call rests on the fitted dose curve; in most records, active means well fitted inhibition curve with a large enough effect; inconclusive means small, poorly fitted or top-dose-only effect; inactive means flat fitted curve, though single readings scatter.

SMILES | ClpP mod | D3 ag | DRD3 antagonist | TDP1 cell CPT | IL-1B inflam inh | DT40 TDP1 no CPT
CN(C)c1ccc(NC(=O)c2cc3c(=O)n4ccccc4nc3n2C)cc1 | -2% | -1 | -11 | ? | ? | 15µM*
Cc1nnc(SCC(=O)Nc2ccccc2)c2ccccc12 | / | -1 | 2 | -6% | -102* | ?
CC1(c2cccc3ccccc23)OC(=O)c2ccccc21 (stereo not drawn) | -3% | -15 | -20 | ? | -16 | ?
O=C(/C=C/c1ccc2ccccc2n1)c1cc(Br)ccc1O | -14% | -2 | -1 | 12µM* | 44 | ?
CCN(CC(=O)Nc1cccc(OC)c1)C(=O)c1cnc(Cl)c(Cl)c1 | / | -15 | -29 | -11% | -83* | ?
CCn1c(SCc2ccc(OC)c(F)c2)nc2ccccc2c1=O | / | 4 | 11 | ? | -15 | -70%
COc1cc(OC)cc(C(=O)NNC(=O)c2ccc3ccccc3n2)c1 | -2% | -14 | ? | 5.2µM* | 50 | 5.2µM*
O=C(CC1C[C@H](C(=O)N2CCCCC2)[C@@]2(CCc3ccccc3)c3[nH]c4ccccc4c3CCN2C1=O)NCc1ccco1 (stereo partly drawn) | -2% | -22 | -22 | 13µM* | -60* | 21µM*
Cc1cccc(-n2ccnc2CN2CCN(C(C)C)C(CCO)C2)c1 (stereo not drawn) | / | -7 | -2 | -2% | 18 | -1%
NNC(=O)Cn1c(-c2ccccc2)cc(=O)n2ncnc12 | / | 8 | -2 | -2% | 5 | 2%
Cc1cc(C(=O)CN2C(=O)c3ccccc3C2=O)c(C)n1Cc1cccs1 | -2% | 1 | 5 | ? | 4 | ?
COc1ccc(CN2CCC[C@]3(N[C@H](c4ccc(OC)cc4)[C@@H]4C(=O)N(Cc5ccccc5)C(=O)[C@@H]43)C2=O)cc1 | -1% | -9 | 0 | 21µM* | -7 | 16µM*
O=S(=O)(c1cccc2cnccc12)N1CCCNCC1 | 1% | -6 | 10 | ? | -20 | ?
O=C(Nc1ccccc1)c1cc(C2CCCN(C(=O)c3ccc4c(c3)CCO4)C2)on1 (stereo not drawn) | -1% | -2 | 12 | 2% | 4 | -26%
CCOC(=O)C1CCN(C(=O)c2cc3cc(Cl)ccc3[nH]2)CC1 | / | -2 | -5 | ? | 5 | -27%
COc1ccc(N2CCN(C(c3cc4cc(C)ccc4[nH]c3=O)c3nnnn3Cc3ccccc3)CC2)cc1 (stereo not drawn) | -13% | -1 | -8 | ? | ? | ?
COc1ccc(/C=N\NC(=O)c2ccccc2F)cc1COc1ccc(F)cc1 | 37% | 2 | 2 | ? | 35 | ?
O=[N+]([O-])c1ccccc1OCCCNCc1ccccc1 | / | -12 | -63* | -1% | ? | -26%
CC(C)(C)c1cc(C(=O)NCc2ccccc2)ccn1 | 1% | 1 | 17 | 13µM* | 14 | ?
CC(=O)c1cccc(-c2ccc3c(=O)[nH]c(Nc4ccccc4)cc3c2)c1 | -2% | 31* | 0 | ? | -17 | ?
CCOC(=O)c1cc(-c2ccccc2)n(-c2cccc(C(=O)Nc3ccc(OC)cc3)c2)c1C | -4% | -1 | / | ? | / | ?
CCOC(=O)[C@]12CCCC=C1N(Cc1cccc3ccccc13)C(=O)[C@H](CC(=O)N1CCN(C(=O)C3CC3)CC1)C2 | 0% | -1 | 2 | ? | -12 | 21µM*
Cc1nn(C)c(Cl)c1CN1CCCC(CO)(Cc2cccc(Cl)c2)C1 (stereo not drawn) | -1% | 4 | 11 | 15µM* | -4 | 15µM*
CN1CCN(C(=O)c2ccc3c(c2)N(Cc2ccc(F)cc2)C(=O)c2ccccc2S3(=O)=O)CC1 | -1% | -15 | / | -15% | / | -28%
CCCCN(CCCNC(=O)c1ccc(Sc2ccc(Cl)cc2)c(NC(C)=O)c1)c1ccccc1 | ? | 6 | / | ? | / | -102%
SMILES | ClpP mod | D3 ag | DRD3 antagonist | TDP1 cell CPT | IL-1B inflam inh | DT40 TDP1 no CPT
Cc1cccc(C)c1NC(=O)Cn1c(=O)n(Cc2ccc3c(c2)OCO3)c(=O)c2oc3ccccc3c21 | 0% | 6 | / | 5.2µM* | / | 4.6µM*
O=C(c1ccc([N+](=O)[O-])s1)N1CCN(c2cccc(Cl)c2)CC1 | -9% | -20 | -2 | 21µM* | -58* | 21µM*
COc1cc2ncnc(NCc3cc(F)ccc3F)c2cc1OC | 1% | 3 | 6 | -11% | -14 | ?
Cc1ccc(C)c(N2N=C(C(=O)OCc3nnc(-c4ccccc4Br)o3)CCC2=O)c1 | 1% | -4 | ? | -3% | 12 | -3%
CN(C)c1ncc2nc(-c3cc(F)cc(F)c3)c(=O)n(C3CC3)c2n1 | / | / | / | -2% | / | 6%
O=c1ccc2cc(S(=O)(=O)Nc3ccc(F)c(Cl)c3)ccc2[nH]1 | -6% | 1 | / | -2% | / | -26%
Fc1ccc(-c2cc(-c3nc(-c4ccc(Cl)cc4)no3)[nH]n2)cc1 | -2% | 0 | / | ? | / | ?
CCOC(=O)c1ccccc1NC(=O)Cc1ccccc1OC | -9% | 18 | -16 | ? | 1 | -15%
CCc1ccccc1NC(=O)CN1CCCN(Cc2cc(C)ccc2C)S1(=O)=O | 1% | 7 | / | 15µM* | / | 16µM*
Cc1cccc(Cn2c(C)c(CNC3CCCCC3)c(C(=O)O)c2C)c1 | -8% | -7 | / | -3% | / | -12%
CCCCCN(C(=O)CCC(=O)OCc1cccc(C)c1)c1c(N)n(CCCC)c(=O)[nH]c1=O | 2% | -2 | 22 | 21µM* | -1 | ?
O=c1[nH]c(Nc2ccccc2)cc2cc(Br)ccc12 | -4% | -18 | -22 | ? | 36 | 18µM*
Cn1cnnc1SCC(=O)NN(c1ccccc1)c1ccccc1 | / | 1 | 17 | -17% | 27 | -10%
Cc1ccc2c(c1)C(c1ccccc1)N(C(=O)c1ccc(Br)o1)CC(=O)N2 (stereo not drawn) | -2% | 4 | 2 | 21µM* | -11 | 21µM*

Compound activity (PubChem)
